Screen size: about 53,000 compounds; about 900 (1.7%) showed an effect of 50% or more. What follows is part of a selection rich in strong results, with near analogues and random picks from the rest.
Tested on: Mycobacterium tuberculosis
Assay: Cornell - Phenotypic assay to identify agents that inhibit growth of Mycobacterium tuberculosis
Format: functional
Parameters: scale not given: direction of the effect not stated beside the values
Conditions: 10 mM as filed; unlikely as a test dose

| SMILES | Percent Effect [%] |
| --- | --- |
| O=C1CCC(C(=O)Nc2ccc(=O)n(Cc3ccccc3Cl)c2)N1 (stereo not given) | -13.24 |
| Cc1nc2ccccn2c1CC(=O)N[C@@H]1CC[C@@H](N2CCCC2)[C@@H]1O | 13.48 |
| CCC(C)NC(=O)CS(=O)(=O)Cc1ccccc1Cl (stereo not given) | 2.34 |
| COc1cc(C)c(S(=O)(=O)CC(=O)N(C)C(C)C)cc1OC | 1.501 |
| Cc1nc(NC2CCCCC2)cc(C2CCCNC2)n1.Cl (stereo not given) | -33.64 |
| CC(CC(=O)NS(C)(=O)=O)C1CCCCC1 (stereo not given) | -16.66 |
| CC(C)N1CCCC(c2cc(C(F)(F)F)nc3nccn23)C1 (stereo not given) | 55.76 |
| O=C(c1cc(C2CC2)on1)N1C[C@H]2CC[C@](O)(c3ccc(F)cc3)[C@H]2C1 | 6.085 |
| C[C@@H]1CN(C2CCN(c3ccccc3F)CC2)C[C@]1(C)O | -0.763 |
| C=Cn1ncc(CN2CCc3nc(-c4ccncc4)nc(O)c3C2)c1C | 24.59 |
| Cc1noc(C(C)N2CCN(CC(=O)N3CCOCC3)CC2)n1 (stereo not given) | -22.01 |
| Cc1nccc(CC2COCCN(c3cnccn3)C2)n1 (stereo not given) | -7.582 |
| CCC(O)Cn1nc(-c2ccc(C(=O)O)cc2)cc1-c1cccc(F)c1 (stereo not given) | -3.821 |
| COc1cccc(C2C3=C(COC3=O)Nc3[nH]nc(C)c32)c1O (stereo not given) | -49.1 |
| Cc1ccc(-c2cc(N)c(=O)n(CC(=O)NCC3CC3)n2)s1 | 90.74 |
| Fc1ccccc1CC1CCN(Cc2cscn2)CC1 | 30.5 |
| Cc1cc(C)nc(Nc2nccnc2C2CCCN(CCO)C2)n1 (stereo not given) | 54.85 |
| Cn1ccc2ccc(C(=O)NC3CCOC(C)(C)C3)cc21 (stereo not given) | 33.83 |
| CN(C)CCn1c(=O)oc2ccc(NC(=O)CSc3ccccc3)cc21 | 68.34 |
| CCCOc1cccc(C(=O)N2CCCC(n3cncn3)C2)c1 (stereo not given) | 2.869 |

Reference: ChEMBL document CHEMBL3988442, “University of Dundee, Small-Polar-MMV Screening Library” (2021)
